Assay [1] in a line: Quantitative High-Throughput drug screen in 47 multiple myeloma cell lines against the NCATS MIPE library collection: KMS28BM_JCRB cell viability assay (AID 1919874; active means well fitted cell-killing curve with a large enough effect; further: nearly all actives have a fitted effect of over 35% in size; further: potency means the concentration at half of the fitted maximal effect). A digest of the protocol:
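Cells were exposed to library compounds for 48 hours, after which ATP was measured by CellTiter-Glo. Signal was taken as median relative luminescence units.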

The nature of assay [2]: qHTS for identification of novel therapeutic agents for treatment of microphthalmiaassociated transcription factor (MiT) renal cell carcinoma (RCC) (AID 1963991). Further: potency means the concentration at half of the fitted maximal effect.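 On z-score: curves scaled with 100% = DMSO viability and 0% = empty wells.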 To be noted: CellTiter-Glo, 48 h; for Potency: active = Z-AUC below -0.8 in all three lines; for z-score: stronger effect = lower value. The procedure, abridged:
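UOK109/UOK124/UOK145 (TFE3 fusions, three partners); 500 cells/well; MIPE v4.0, 1912 cpds, 11 conc.; 48 h, 37 C; CellTiter-Glo, 15 min RT; lum. Norm.: DMSO 100%, empty 0%.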
(qHTS replaces the single test concentration by a dilution series.)

A short description of assay [3]: qHTS drug screen for cell cycle checkpoint inhibitors in PARPi-resistant BRCA-mutant ovarian cancer cell lines. (AID 1963452). Particulars: PEO1/OlaR viability, CellTiter-Glo luminescence, 96 h, stronger effect = lower value. A digest of the protocol:
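PEO1, PEO4 and PEO1/OlaR ovarian cancer cells, 600 per well, exposed 96 h at 37C to a dilution series. Viability read by CellTiter-Glo luminescence, normalized to DMSO and empty wells; activity summarized as Z-AUC.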

The mark [4] stands for this setting: TFE3-RCC UOK109 viability, measured here: UOK109 Z-AUC.
[5] abbreviates: TFE3-RCC viability, measured here: UOK124 Z-AUC.
Where [6] appears, read: TFE3-RCC viability, measured here: UOK145 Z-AUC.
Where [7] appears, read: measured here: PEO1 parental Z-AUC.

Inconclusive results are not listed. Calls of active or inactive are those of the source. Unless noted, the call rests on the fitted dose curve.

For the molecule `Cc1[nH]c(C=C2C(=O)Nc3ccccc32)c(C)c1CCC(=O)O`, the values for the Potency in assay [1] and in assay [2] (TFE3-RCC UOK109 viability) were 14800 nM (active) and 833 nM (active), respectively. For the same molecule, the z-score in assay [2] (setting [4]) is -1.41; in assay [2] (setting [5]), -0.97; in assay [2] (setting [6]), -1.35.
For the molecule `CON=C(C(=O)N[C@@H]1C(=O)N2C(C(=O)O)=C(Cn3ccc(=N)n3CCO)CS[C@H]12)c1csc(N)n1`, in assay [1], the Potency result was “inactive”. Moreover, the z-score in assay [2] (setting [4]) came out at 1.44; in assay [2] (setting [5]), 0.0348; in assay [2] (setting [6]), 0.881.
Regarding `Oc1cc(-c2nc(-c3ccccc3)[nH]c2-c2ccncc2)ccc1Cl`, the Z-AUC is -0.516 (inactive) in assay [3], -0.935 in assay [3] (setting [7]) and -1.11 in assay [3] (measured here: PEO4 Z-AUC).
For the molecule `CCOC(=O)C=C[C@H](C[C@@H]1CCNC1=O)NC(=O)[C@@H](CC(=O)[C@@H](NC(=O)c1cc(C)on1)C(C)C)Cc1ccc(F)cc1`, the Z-AUC was -0.315 (inactive) in assay [3], -0.169 in assay [3] (setting [7]) and 0.164 in assay [3] (measured here: PEO4 Z-AUC).
`CC(C)(C)[C@H](NC(=O)c1ccc(N)c(Cl)c1)C(=O)N1CCC[C@@H]1C(=O)N[C@H](C#N)CC(=O)O`: the values for the z-score in assay [2] (setting [4]), in assay [2] (setting [5]) and in assay [2] (setting [6]) were 1.53, 2.68 and 2.13, respectively.
Regarding `O=C1NC(=O)[C@@H](c2cn3c4c(cccc24)CCC3)[C@H]1c1c[nH]c2ccccc12`, in assay [2] (TFE3-RCC UOK109 viability), the Potency is 935 nM (active). For the same molecule, the z-score in assay [2] (setting [4]) is -1.28; in assay [2] (setting [5]) it was -0.931; in assay [2] (setting [6]), -1.11.
Regarding `COC(=O)[C@@H]1CC2=CC(=O)CC[C@]2(C)[C@@]23O[C@@H]2C[C@@]2(C)[C@H](CC[C@@]24CCC(=O)O4)[C@@H]13`, the z-score is 0.222 in assay [2] (setting [4]), 0.454 in assay [2] (setting [5]) and 0.45 in assay [2] (setting [6]).
For `FC(F)c1nc2ccccc2n1-c1nc(N2CCOCC2)nc(N2CCOCC2)n1`, the Z-AUC in assay [3] is -1.24 (inactive); in assay [3] (setting [7]), -1.07; in assay [3] (measured here: PEO4 Z-AUC), -0.858.
With `CS(=O)(=O)N1CCc2c(-c3cnc(N)nc3)nc(N3CCOCC3)nc21`, the Z-AUC was -0.521 (inactive) in assay [3], -0.562 in assay [3] (setting [7]) and 0.0155 in assay [3] (measured here: PEO4 Z-AUC). In addition, the Potency in assay [2] (TFE3-RCC UOK109 viability) was 93.5 nM (active). Moreover, the z-score in assay [2] (setting [4]) was -2.02; in assay [2] (setting [5]), -1.41; in assay [2] (setting [6]), -1.55.
Take `CC(C)n1cnc2c(NCCc3ccc(O)cc3)nc(-c3csc4ccccc34)nc21`: the Z-AUC in assay [3] is 0.419 (inactive); in assay [3] (setting [7]), 0.415; in assay [3] (measured here: PEO4 Z-AUC), 0.466.
Taken in the same sequence, the figures for `NC(=O)Nc1cc(-c2ccc(CN3CCOCC3)cc2)sc1C(N)=O` were 0.59 (inactive), 0.476 and 0.41.
Turning to `Cc1ccc(-n2[nH]c(C)c(N=Nc3cccc(-c4cccc(C(=O)O)c4)c3O)c2=O)cc1C`, the Z-AUC was -0.217 (inactive) in assay [3], -0.314 in assay [3] (setting [7]) and 0.208 in assay [3] (measured here: PEO4 Z-AUC).
Consider `Cc1cc(-c2nnc3n2CCCCC3)c(C)n1-c1ccccc1`, for which the z-score in assay [2] (setting [4]) amounted to 0.931; in assay [2] (setting [5]) it was 0.469; in assay [2] (setting [6]), 0.656.
Turning to `CN(CC(=O)N(Cc1ccc(C2CCCCC2)cc1)c1ccc(C(=O)O)c(O)c1)S(=O)(=O)c1c(F)c(F)c(F)c(F)c1F`, the results for the Z-AUC in assay [3], in assay [3] (setting [7]) and in assay [3] (measured here: PEO4 Z-AUC) were 0.87 (inactive), 0.115 and 0.274, respectively.
In the case of `CC(Oc1ccc(O)cc1)(P(=O)(O)O)P(=O)(O)O`, the Z-AUC is 0.474 (inactive) in assay [3], 0.34 in assay [3] (setting [7]) and 0.383 in assay [3] (measured here: PEO4 Z-AUC). Further, the z-score was 0.171 in assay [2] (setting [4]), 0.237 in assay [2] (setting [5]) and 0.233 in assay [2] (setting [6]).
For the molecule `O=C1NCCc2[nH]c(-c3ccncc3)cc21`, the Z-AUC was -1.33 (inactive) in assay [3], -1 in assay [3] (setting [7]) and -1.61 in assay [3] (measured here: PEO4 Z-AUC).
Taken in the same sequence, the figures for `COc1cc2ncnc(Nc3cccc(Br)c3)c2cc1OC` were 0.281 (inactive), 0.586 and 0.428.
The like results for `O=C(NC1CC1)c1cccc(-c2ccc3c(NC(=O)C4CC4)n[nH]c3c2)c1` were, in that order, -1.31 (inactive), -0.612 and -0.0864.
Consider `Nc1nc(=O)n([C@H]2CSC(CO)O2)cc1F` (some centres undefined), for which the results for the z-score in assay [2] (setting [4]), in assay [2] (setting [5]) and in assay [2] (setting [6]) were 0.159, 0.427 and 0.298, respectively.
As to `C=C(C)[C@@H]1CC[C@]2(C)CC[C@]3(C)[C@H](CC[C@@H]4[C@@]5(C)CC[C@H](O)C(C)(C)[C@H]5CC[C@]43C)[C@@H]12`, the Z-AUC in assay [3] is 1.12 (inactive); in assay [3] (setting [7]), 0.74; in assay [3] (measured here: PEO4 Z-AUC), 1.16. Further, the z-score in assay [2] (setting [4]) came out at 1.03; in assay [2] (setting [5]), 0.631; in assay [2] (setting [6]), 0.295.
Turning to `CCOC(=O)C1=C(C)NC(=S)NC1c1cccc(O)c1` (centres undefined), the Z-AUC was 1.34 (inactive) in assay [3], 0.343 in assay [3] (setting [7]) and 0.61 in assay [3] (measured here: PEO4 Z-AUC).
The like results for `O=C(O)c1ccc(Nc2ncc3c(n2)-c2ccc(Cl)cc2C(c2c(F)cccc2F)=NC3)cc1` were, in that order, 0.584 (inactive), 0.311 and -0.364.
The like results for `FC(F)(F)c1ccc(Nc2nc3ccc(Oc4ccnc(-c5ncc(C(F)(F)F)[nH]5)c4)cc3[nH]2)cc1` were, in that order, -0.52 (inactive), -0.706 and -1.16.
The like results for `O=C(O)CCCCC(CCSCc1ccccc1)SCc1ccccc1` (centres undefined) were, in that order, 1.05 (inactive), 1.63 and 1.32.
For `C[C@]12C=CC(=O)N[C@@H]1CC[C@H]1[C@H]3CC[C@@H](C(=O)Nc4cc(C(F)(F)F)ccc4C(F)(F)F)[C@@]3(C)CC[C@@H]12`, the z-score was 0.94 in assay [2] (setting [4]), 0.86 in assay [2] (setting [5]) and 0.116 in assay [2] (setting [6]).
